# From PubChem BioAssay (NCATS)
# Where “and” joins values, the source holds several entries; their conditions need not be identical. Identical values can stand only once. Unmarked numbers belong to inactive results. Results filed as inconclusive are left out. Where a call stands in place of a potency, no number is given. Calls of active or inactive are those of the source. Unless noted, calls follow the shape of the dose curve; as a rule, active = well fitted curve in the direction sought with a large enough effect; inconclusive = small, poorly fitted or top-dose-only effect, or another doubt; inactive = no such curve, though single readings can be large; an effect the other way counts as inactive or inconclusive.
# Tests used:
# [1] = Cell Viability - Renal Proximal Tubule (AID 545); conditions: renal proximal tubule cells viability; at 91.7 µM (top of the series), primary cells of rat origin unless noted;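 also: cells exposed to compound for 40 hours; nearly all actives have a fitted effect of over 40% in size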
# In short: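 Cytotoxicity is scored as a concentration-dependent drop in cellular ATP in primary rat renal proximal tubule cells exposed for 40 hr. AC50 derives from Hill modelling.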
# [2] = Cellular Toxicity (caspase-3) HUV-EC-C (AID 656)
# In short: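 Read-out: luminescence proportional to caspase 3/7 activity, measured 20 min after adding Caspase-Glo 3/7 reagent. Cells (HUV-EC-C) had received compound for 16 hr at 37°C. Increases relative to DMSO and 100 uM tamoxifen gave concentration-response AC50 values.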
# [3] = Cellular Toxicity (caspase-3) BJ (AID 658)
# In short: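 qHTS, BJ fibroblasts, 1000 cells/well; 5 hr preincubation, 16 hr compound, 37 °C; Caspase-Glo 3/7 reagent, 1 hr RT; luminescence. DMSO = 0%, 10 uM staurosporine = 100%. Hill-equation AC50.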
# [4] = Cellular Toxicity (caspase-3) SK-N-SH (AID 661)
# In short: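 Cells were seeded and incubated 5 hr at 37 °C, dosed with compound over a concentration range for 16 hr, then given Caspase-Glo 3/7 reagent for 1 hr at room temperature before luminescence reading.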
# [5] = Cellular Toxicity (caspase-3) H-4-II-E (AID 663);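 also: cells exposed to compound for 16 hr before readout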
# In short: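 H-4-II-E rat hepatoma, 1500 cells/well, 5 hr settle at 37 °C; compound 16 hr, 37 °C, complete medium; Caspase-Glo 3/7, 20 min RT; luminescence. DMSO = 0%, 100 uM tamoxifen = 100%; Hill-equation AC50.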
# [6] = Cellular Toxicity (caspase-3) NIH 3T3 (AID 666);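 also: caspase signal read after 16 h compound exposure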
# In short: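 Cells were plated at 1000 per well and incubated 5 hr at 37°C, then compound was added for 16 hr. Caspase-Glo 3/7 reagent followed for 20 min at room temperature before luminescence was read.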
# [7] = Cellular Toxicity (caspase-3) Renal Proximal Tubule (AID 667); conditions: renal proximal tubule cells; at 91.7 µM (top of the series), primary cells freshly taken from rat, solvent-only wells 0%, staurosporine 100% unless noted;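 also: cells exposed to compound for 16 hours at 37 °C before detection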
# In short: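 In qHTS format, rat primary proximal tubule cells seeded at 1000 per well are exposed to compounds for 16 hours at 37 °C. An increase in Caspase-Glo 3/7 luminescence indicates caspase activation.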
# [8] = Cell Viability - LYMP1-002 - Assay at 16 hr (AID 948); also: potency is read from the fitted curve at half-maximal effect
# In short: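 Acute cytotoxicity is scored as a concentration-dependent fall in intracellular ATP in a human lymphoblastoid line (LYMP1-002) after 16 hr compound exposure at 37 C, measured by luciferase luminescence.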
# [9] = MultiTox-Fluor Cytotoxicity Assay - LYMP1-002 - Dead Cells (AID 960); also: nearly all actives have a fitted effect of over 60% in size; also: potency is read from the fitted curve at half-maximal effect
# In short: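 Cells were plated, rested 5 hr, then treated with compound dilution series for 16 hr at 37 C. After adding substrate reagent and 60 min at room temperature, dead-cell protease fluorescence gave concentration-response curves fitted by the Hill equation.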
# [10] = MultiTox-Fluor Cytotoxicity Assay - LYMP1-003 - Live Cells (AID 962); also: potency is read from the fitted curve at half-maximal effect
# In short: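 Acute cytotoxicity is scored as a drop in live-cell protease activity in human lymphoblastoid LYMP1-003 cells after 16 hr compound exposure at 37 C. AC50 values come from Hill-equation modelling of concentration-response data.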
# [11] = Cell Viability - LYMP1-003 - Assay at 24 hr (AID 963); also: potency is read from the fitted curve at half-maximal effect
# In short: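 Cytotoxicity is scored as a concentration-dependent fall in ATP-linked luciferase signal in human lymphoblastoid LYMP1-003 cells treated 24 hr at 37 C in complete culture medium.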
# [12] = Cell Viability - LYMP2-025 (AID 976); also: potency is read from the fitted curve at half-maximal effect
# In short: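 Acute cytotoxicity is scored as a concentration-dependent fall in intracellular ATP, measured by luciferase luminescence, in human lymphoblastoid LYMP2-025 cells exposed to compound for 24 hours at 37 C. AC50 values come from standard Hill fits.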
# [13] = Cell Viability - LYMP2-010 (AID 981); also: nearly all actives have a fitted effect of over 55% in size; also: potency is read from the fitted curve at half-maximal effect
# In short: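 Steps: seed 2500 LYMP2-010 cells per well; incubate 5 hr at 37 C; add compound; incubate 24 hr at 37 C; add CellTiter-Glo, wait 30 min at room temperature; read luminescence. Concentration-response fitted to Hill equation for AC50.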
# [14] = Cell Viability - LYMP2-018 (AID 985);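 also: compound exposure lasted 24 hr at 37 °C; nearly all actives have a fitted effect of over 50% in size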; also: potency is read from the fitted curve at half-maximal effect
# In short: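 Seed 2500 lymphoblastoid cells per well, incubate 5 hr at 37 C, add compound and incubate 24 hr at 37 C, add CellTiter-Glo, wait 30 min at room temperature, then read luminescence.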
# [15] = Cell Viability - LYMP2-020 (AID 986); also: nearly all actives have a fitted effect of over 55% in size; also: potency is read from the fitted curve at half-maximal effect
# In short: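 Seed 2500 cells per well and incubate 5 hr at 37 C. Add compounds at a concentration series and incubate 24 hr at 37 C. Add CellTiter-Glo, wait 30 min at RT, read luminescence, and fit a Hill curve for AC50.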
# [16] = biological target: Peroxisome proliferator-activated receptor alpha (Homo sapiens) (UniProt Q07869); experiment: qHTS assay for small molecule agonists of the peroxisome proliferator-activated receptor alpha (PPARalpha) signaling pathway (AID 651778); conditions: PathHunter PPARalpha complementation, chemiluminescence, 6 h; active compounds read high
# In short: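 Enzyme-fragment complementation assay in which ligand-bound PPARalpha translocates and forms an active enzyme that generates chemiluminescence. Cells were plated overnight, exposed to compound for 6 hr at 37 C, and then given detection reagent for 60 min at room temperature.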
# [17] = qHTS assay for small molecule agonists of the antioxidant response element (ARE) signaling pathway measured by Nrf2-dependant transcriptional activity - cell viability counter screen (AID 720653; active = well fitted curve in the direction sought with a large enough effect in the repeat runs; an effect the other way counts as inactive or inconclusive); conditions: ARE-bla HepG2 viability, CellTiter-Glo ATP luminescence, 16 h; active compounds read low
# In short: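 ARE-bla HepG2 cells treated with compounds for 16 h at 37C; this counter screen measures viability as intracellular ATP by CellTiter-Glo luminescence after 30 min at room temperature.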
# [18] = qHTS assay for cell viability of HEK293 cells (AID 743288); conditions: ATP luminescence (CellTiter-Glo), 18 h; max response: active compounds read low; also: nearly all actives have a fitted effect of over 50% in size
# In short: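 Quantitative high-throughput screen: compounds were pinned onto parental HEK293 cells (2,000 per well) after a minimum 5 h settling at 37 C, incubated 18 h at 37 C, and intracellular ATP measured by luciferase luminescence.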
# [19] = qHTS assay for cell viability of the p53RE-bla HCT-116 cell line (AID 743292); also: nearly all actives have a fitted effect of over 55% in size
# In short: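 Readout: CellTiter-Glo luminescence after 30 min RT. Treatment: compounds in DMSO, 16 h, 37 C. Cells: CellSensor p53RE-bla HCT-116, 4,000/well, preincubated 5 h.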
# Chain of Peroxisome proliferator-activated receptor alpha (Homo sapiens) (Q07869 whole entry, looked up, the tested form may be a part): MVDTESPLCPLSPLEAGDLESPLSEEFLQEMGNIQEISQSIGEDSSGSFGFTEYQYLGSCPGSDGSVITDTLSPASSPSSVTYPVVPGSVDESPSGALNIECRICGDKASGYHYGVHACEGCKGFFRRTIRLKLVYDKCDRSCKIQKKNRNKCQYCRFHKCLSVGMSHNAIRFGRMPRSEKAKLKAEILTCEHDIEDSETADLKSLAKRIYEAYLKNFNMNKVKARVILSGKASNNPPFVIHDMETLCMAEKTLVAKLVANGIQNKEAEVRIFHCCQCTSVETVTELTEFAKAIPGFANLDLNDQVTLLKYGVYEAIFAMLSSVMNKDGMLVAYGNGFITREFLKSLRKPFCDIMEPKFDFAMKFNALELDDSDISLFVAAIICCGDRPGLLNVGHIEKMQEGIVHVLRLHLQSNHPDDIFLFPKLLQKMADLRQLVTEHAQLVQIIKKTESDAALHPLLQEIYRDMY
SMILES,"activity change, negative = cytotoxicity [1]",outcome [2],outcome [3],outcome [4],outcome [5],outcome [6],caspase-3 activation [7],Potency [8],Potency [9],Potency [10],Potency [11],Potency [12],Potency [13],Potency [14],Potency [15],max response [16],max response [17],max response [18],Potency [19]
ClC1=C(Cl)C2(Cl)C3C4CC(C5OC45)C3C1(Cl)C2(Cl)Cl (centres undefined),-5.71% [at 91.7 µM],inactive,inactive,inactive,inactive,inactive,-4.43% [at 91.7 µM],12.6 µM (active),20 µM (active),12.6 µM (active),25.1 µM (active),50.1 µM (active),50.1 µM (active),39.8 µM (active),31.6 µM (active),9.76%,-3.29%,-18.3%,inactive
CCc1cccc(CC)c1N(COC)C(=O)CCl,–,inactive,inactive,inactive,inactive,inactive,1.3%,inactive,inactive,inactive,inactive,inactive,50.1 µM (active),39.8 µM (active),50.1 µM (active),-2.24% and -0.952%,6.28% and -3.56%,-15.4% and -21.3%,inactive
COP(=S)(OC)Oc1ccc([N+](=O)[O-])cc1,-3.77% [at 91.7 µM],inactive,inactive,inactive,inactive,inactive,-6.77% [at 91.7 µM],inactive,inactive,inactive,inactive,inactive,inactive,inactive,inactive,-2.98% and -2.34%,0.527% and -8.08%,-1.38% and -0.0798%,inactive
COC(=O)NC(=S)Nc1ccccc1NC(=S)NC(=O)OC,-14.2%,inactive,inactive,inactive,inactive,inactive,-3.02%,inactive,inactive,inactive,inactive,inactive,inactive,inactive,inactive,-4.83% and -0.925%,-1.18% and 2.94%,1.27% and -9.9%,inactive
ClC(Cl)=C(c1ccc(Cl)cc1)c1ccc(Cl)cc1,-4.32% [at 91.7 µM] and -7.69% [at 91.7 µM],inactive,inactive,inactive,inactive,inactive,-10.4% [at 91.7 µM] and -6.37% [at 91.7 µM],inactive,inactive,inactive,inactive,inactive,inactive,inactive,inactive,21.8% and 11.7% and 4.05%,6.47% and -9.67% and -6.97%,-14.7% and -6.72% and -17.4%,inactive
